HSP90 refold inh = HSP90 inhibitors, primary screen, cell lysate, luminescence | Rabbit reticulocyte lysate, luciferase refolding luminescence, 3 h | hit rate 0.91% among 290,000 | AID 1789, 2009 | inhibition, % at 5.6 µM;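 active = inhibition above the screen-wide mean plus 3 SD, computed separately per campaign, cut at about 16% in these data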;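 also: inhibitors lower the luminescence because luciferase stays unfolded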
TWEAK-Fn14 inh = inhibitors of TWEAK-Fn14 signaling, primary screen, luciferase reporter cells, uHTS. TWEAK-stimulated Fn14 reporter cells, luciferase luminescence, 8 h. inhibition, % at 10 µM. hit rate 2% among 360,000; in the data active = inhibition above about 50%
TROY NFkB inh = inhibitors of TROY-driven NF-kB signaling, primary screen, Q293 LMP1-TROYcd cells, NF-kB luciferase, uHTS; inhibition, % at 10 µM; Q293 LMP1-TROYcd NF-kB luciferase reporter, 4 h; hit rate 0.98% among 360,000; AID 1347056, 2019;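 active = compounds whose plate-normalised and pattern-corrected inhibition of the luciferase reporter signal at the single screening dose is 50% or more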
LGR2 inh = inhibitors of bursicon-induced LGR2 CRE-luciferase signal, primary screen, cell-based, HEK293, CRE-luciferase reporter, bursicon stimulation; hit rate 0.35% among 380,000; AID 720647, 2013; inhibition, % at 9.99 µM; bursicon-stimulated, 4 h; Drosophila bursicon receptor LGR2 (rickets);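 active = drop in luminescence signal, shown as inhibition above about 50% in the replicate tests, limit read from the data, passing the limit was not always enough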;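 also: agonist challenge used bursicon conditioned medium at about half maximal strength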
A number is an active result. Only some compounds are listed: those with a hit (about 2.2% of all), similar ones and a draw of the others.

How did CO[C@@H]1CN(C)C(=O)c2cc(NC(=O)C3CCCC3)ccc2OC[C@H](C)N(C)C[C@H]1C do in these assays?
LGR2 inh: inactive

How did Cc1csc2ncnc(N3CCN(C(=O)Nc4ccc(OC(F)(F)F)cc4)CC3)c12 do in these assays?
HSP90 refold inh: inactive; TWEAK-Fn14 inh: 63; TROY NFkB inh: inactive

Results for COc1ccc(NC(=O)Nc2ccc3c(c2)C(=O)N([C@@H](C)CO)C[C@@H](C)[C@@H](CN(C)S(=O)(=O)c2ccc(F)cc2)OCCCC[C@H](C)O3)cc1 ?
LGR2 inh: inactive

What do the screens show for `CCOc1cc(/C=C2\CN(CC)C/C(=C\c3ccc(O)c(OCC)c3)C2=O)ccc1O`?
HSP90 refold inh: inactive; TWEAK-Fn14 inh: 100; TROY NFkB inh: inactive; LGR2 inh: 69

How did O=C(NC(=S)N1CCCCC1c1cccnc1)c1ccc(F)cc1 (stereo not drawn) do in these assays?
HSP90 refold inh: inactive; TWEAK-Fn14 inh: inactive; TROY NFkB inh: 73; LGR2 inh: inactive

What do the screens show for `CCOC(=O)C(C(C)=O)c1c(Br)c(O)c(O)c2c(C(=O)c3ccc(C)cc3)coc12` (stereo not drawn)?
HSP90 refold inh: inactive; TWEAK-Fn14 inh: 76; TROY NFkB inh: inactive; LGR2 inh: inactive

Results for Cc1nc(Nc2nc(CSc3ccc(Cl)cc3)cc(=O)[nH]2)nc2ccccc12 ?
HSP90 refold inh: inactive; TWEAK-Fn14 inh: inactive; TROY NFkB inh: inactive; LGR2 inh: inactive

Results for CCN(CC)c1ccc(C(=O)OCC(=O)Nc2ccccc2-c2ccccc2)cc1 ?
HSP90 refold inh: inactive; TWEAK-Fn14 inh: 72; TROY NFkB inh: inactive; LGR2 inh: inactive

Results for CC1(C(=O)Nc2cccc(C#N)c2)CCN1C(=O)Cc1ccc(-c2ccccc2)cc1 (stereo not drawn) ?
TWEAK-Fn14 inh: 57; TROY NFkB inh: inactive; LGR2 inh: inactive

Results for Nc1c(S(=O)(=O)c2cccs2)c2nc3ccccc3nc2n1CCc1ccccc1 ?
HSP90 refold inh: inactive

What do the screens show for `C[C@@H]1CN([C@H](C)CO)C(=O)c2cccc(NC(=O)c3ccncc3)c2O[C@H]1CN(C)C(=O)Nc1ccc2c(c1)OCO2`?
LGR2 inh: inactive

How did C[C@@H]1CN([C@@H](C)CO)C(=O)CCCn2cc(nn2)CO[C@@H]1CN(C)S(C)(=O)=O do in these assays?
LGR2 inh: inactive

What do the screens show for `C[C@H]1CN([C@@H](C)CO)S(=O)(=O)c2ccc(-c3ccc(F)cc3)cc2O[C@H]1CN(C)C(=O)C1CC1`?
LGR2 inh: inactive

How did O=C(NCCc1c[nH]c2ccccc12)C1CCC(Cn2c(=S)[nH]c3ccccc3c2=O)CC1 (stereo not drawn) do in these assays?
HSP90 refold inh: inactive; TWEAK-Fn14 inh: 61.6; TROY NFkB inh: inactive

Results for c1ccc(CCc2ccccc2-c2nc(-c3ccccn3)no2)cc1 ?
HSP90 refold inh: inactive; TWEAK-Fn14 inh: inactive; TROY NFkB inh: inactive

What do the screens show for `Clc1cccc(Cc2c(-c3ccco3)nc3ccc(Cl)cn23)c1`?
TWEAK-Fn14 inh: 64; TROY NFkB inh: inactive; LGR2 inh: inactive

What do the screens show for `CCN(CCNC(=O)c1cccc(N2CCCC2=O)c1)c1ccccc1`?
HSP90 refold inh: inactive; TWEAK-Fn14 inh: 52; TROY NFkB inh: 70

What do the screens show for `COCCNC(=O)C[C@@H]1CC[C@@H]2[C@H](COc3ccc(NC(=O)c4cc(C)on4)cc3C(=O)N2C)O1`?
LGR2 inh: inactive

What do the screens show for `C/C=C/c1cnc2c(c1)C(=O)N([C@H](C)CO)C[C@H](C)[C@@H](CN(C)C(=O)Nc1ccc(OC)cc1)O2`?
LGR2 inh: inactive

Results for COCCNC(=O)C1CCC(Cn2c(=S)[nH]c3ccccc3c2=O)CC1 (stereo not drawn) ?
HSP90 refold inh: inactive; TWEAK-Fn14 inh: inactive; TROY NFkB inh: inactive

What do the screens show for `CC(/C=N/N1CCN(c2ccc(C)cc2)CC1)=C\c1ccccc1`?
HSP90 refold inh: inactive; TWEAK-Fn14 inh: inactive; TROY NFkB inh: inactive; LGR2 inh: inactive

How did CCCNC(=O)C[C@H]1CC[C@@H]2[C@H](COC[C@H](O)CN2Cc2cccc(F)c2)O1 do in these assays?
LGR2 inh: inactive

Results for COc1ccc(NC(=O)CCSc2ccc(C)cc2)cc1S(=O)(=O)Nc1ccccc1Cl ?
HSP90 refold inh: inactive; TWEAK-Fn14 inh: inactive; TROY NFkB inh: inactive; LGR2 inh: inactive

Results for COc1cc(/C=C2\CCC(C3CCCC3)C2=O)cc(OC)c1OC (stereo not drawn) ?
HSP90 refold inh: inactive; TWEAK-Fn14 inh: inactive; TROY NFkB inh: inactive; LGR2 inh: inactive

What do the screens show for `O=Nc1ccc(O)c2ncccc12`?
HSP90 refold inh: inactive; TWEAK-Fn14 inh: 55.4; TROY NFkB inh: inactive; LGR2 inh: inactive

Results for Cc1cc(C(=O)N2CCc3ccccc32)n(-c2ccccc2)n1 ?
HSP90 refold inh: inactive; TWEAK-Fn14 inh: inactive; TROY NFkB inh: inactive; LGR2 inh: inactive
